Laboratory results as given in PubChem BioAssay.
Active and inactive are the calls of the source.

How the values were obtained:
[1] = E. coli DRC41 culture turbidity changes, primary screen, E. coli filamentation inducer project, strain DRC41, OD650, 48 h (AID 1152);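 note: E. coli MC1000 strain DRC41 lacking acrAB efflux pump and sulA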; conditions: E. coli DRC41 (acrAB sulA), higher = more signal, called active from +8 up or from −8 down
[2] = small-molecule binders of probe aLefty1, primary screen, biochemical, small-molecule microarray, 635/667 nm fluorescence (AID 1153); conditions: higher = more signal;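 note: score merges spot fluorescence with signal-to-noise ratio from the scanned slide images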
[3] = PSAC antagonists in infected red cells, primary screen, cell-based, P. falciparum Indochina, OD700, 1 h (AID 1154); conditions: P. falciparum Indochina infected RBC osmotic lysis, higher = more signal, called active from +8 up or from −8 down
[4] = PSAC antagonists in infected red cells, primary screen, cell-based, P. falciparum Indochina, OD700, 2 h (AID 1155);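 note: lysis reports solute entry through the parasite surface anion channel PSAC; channel blockers reduce lysis of infected cells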; conditions: P. falciparum Indochina infected erythrocytes, osmotic lysis OD700; higher = more signal, called active from +8 up or from −8 down
[5] = osmotic lysis modulators in infected erythrocytes, primary screen, PSAC antagonist project, cell-based, P. falciparum Indochina, OD700, 3 h (AID 1156); conditions: higher = more signal, called active from +8 up or from −8 down
[6] = PSAC antagonists in infected red cells, primary screen, cell-based, P. falciparum Indochina, OD700, 18 h (AID 1157); conditions: P. falciparum Indochina infected erythrocytes, osmotic lysis OD700, 18 h; higher = more signal, called active from +8 up or from −8 down
[7] = modulators of S6 phosphorylation in cells, primary screen, cell-based, A549, cytoblot, luminescence, serum-stimulated (AID 1158); conditions: A549 phospho-S6 cytoblot, 5 h, higher = more signal;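 note: serum-stimulated A549 lung adenocarcinoma cells; signal is phosphorylated S6 detected by cytoblot immunostaining with HRP secondary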
[8] = target: NADPH oxidase 2 (Homo sapiens) (UniProt P04839); experiment: NOX2-dependent H2O2 signal modulators, primary screen, NOX inhibitor project, cell-based, HEK293-NOX2, PMA-stimulated, Amplex Red fluorescence (AID 1159); conditions: 45 min, higher = more signal, called active from +8 up or from −8 down; note: test concentration not given here
[9] = target: NADPH oxidase 4 (Homo sapiens) (UniProt Q9NPH5); experiment: NOX4-dependent H2O2 signal modulators, primary screen, NOX inhibitor project, cell-based, HEK293-NOX4, tetracycline-induced, Amplex Red fluorescence (AID 1160); conditions: 45 min, higher = more signal, called active from +8 up or from −8 down
[10] = target: NADPH oxidase 5 (Homo sapiens) (UniProt Q96PH1); experiment: NOX5-dependent H2O2 signal modulators, primary screen, NOX inhibitor project, cell-based, HEK293-NOX5, Amplex Red fluorescence (AID 1161); conditions: HEK293-NOX5, ionomycin, 45 min, higher = more signal
Sequence of NADPH oxidase 5 (Homo sapiens) (Q96PH1 whole entry, looked up): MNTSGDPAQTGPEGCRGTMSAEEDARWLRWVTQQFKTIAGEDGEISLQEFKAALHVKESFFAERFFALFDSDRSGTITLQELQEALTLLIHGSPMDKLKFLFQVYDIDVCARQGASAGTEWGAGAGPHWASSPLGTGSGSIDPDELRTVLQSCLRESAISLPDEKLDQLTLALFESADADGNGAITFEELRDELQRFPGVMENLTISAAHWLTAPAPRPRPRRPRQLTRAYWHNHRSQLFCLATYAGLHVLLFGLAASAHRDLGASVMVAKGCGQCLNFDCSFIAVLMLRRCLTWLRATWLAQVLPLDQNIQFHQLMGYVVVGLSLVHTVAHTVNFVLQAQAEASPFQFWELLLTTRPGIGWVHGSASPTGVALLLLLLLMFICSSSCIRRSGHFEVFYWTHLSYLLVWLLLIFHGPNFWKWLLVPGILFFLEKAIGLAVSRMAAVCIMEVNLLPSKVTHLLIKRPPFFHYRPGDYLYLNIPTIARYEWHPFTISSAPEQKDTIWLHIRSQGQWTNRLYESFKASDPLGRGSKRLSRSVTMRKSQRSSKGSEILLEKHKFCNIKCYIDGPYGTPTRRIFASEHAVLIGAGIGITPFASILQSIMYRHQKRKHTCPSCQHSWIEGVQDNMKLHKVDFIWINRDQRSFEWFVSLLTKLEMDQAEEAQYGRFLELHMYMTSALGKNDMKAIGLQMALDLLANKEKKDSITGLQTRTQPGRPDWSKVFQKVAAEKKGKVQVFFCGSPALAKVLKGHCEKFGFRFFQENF

Sequence of NADPH oxidase 4 (Homo sapiens) (Q9NPH5 whole entry, looked up): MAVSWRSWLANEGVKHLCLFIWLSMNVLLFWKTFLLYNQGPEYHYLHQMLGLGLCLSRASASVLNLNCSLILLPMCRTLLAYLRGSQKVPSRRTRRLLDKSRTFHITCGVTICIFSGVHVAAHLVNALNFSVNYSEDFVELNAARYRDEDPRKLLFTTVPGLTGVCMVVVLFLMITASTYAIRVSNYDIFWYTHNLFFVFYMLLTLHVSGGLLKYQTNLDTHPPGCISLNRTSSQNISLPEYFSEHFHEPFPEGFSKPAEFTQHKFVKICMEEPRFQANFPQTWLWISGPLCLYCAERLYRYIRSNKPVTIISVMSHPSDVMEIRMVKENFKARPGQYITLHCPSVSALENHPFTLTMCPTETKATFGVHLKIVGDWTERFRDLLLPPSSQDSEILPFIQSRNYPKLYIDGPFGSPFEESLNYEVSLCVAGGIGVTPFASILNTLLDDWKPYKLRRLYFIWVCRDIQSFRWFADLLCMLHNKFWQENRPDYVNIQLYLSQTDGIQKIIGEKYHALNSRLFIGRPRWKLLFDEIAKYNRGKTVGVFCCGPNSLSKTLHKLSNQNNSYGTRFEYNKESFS
Sequence of NADPH oxidase 2 (Homo sapiens) (P04839 whole entry, looked up): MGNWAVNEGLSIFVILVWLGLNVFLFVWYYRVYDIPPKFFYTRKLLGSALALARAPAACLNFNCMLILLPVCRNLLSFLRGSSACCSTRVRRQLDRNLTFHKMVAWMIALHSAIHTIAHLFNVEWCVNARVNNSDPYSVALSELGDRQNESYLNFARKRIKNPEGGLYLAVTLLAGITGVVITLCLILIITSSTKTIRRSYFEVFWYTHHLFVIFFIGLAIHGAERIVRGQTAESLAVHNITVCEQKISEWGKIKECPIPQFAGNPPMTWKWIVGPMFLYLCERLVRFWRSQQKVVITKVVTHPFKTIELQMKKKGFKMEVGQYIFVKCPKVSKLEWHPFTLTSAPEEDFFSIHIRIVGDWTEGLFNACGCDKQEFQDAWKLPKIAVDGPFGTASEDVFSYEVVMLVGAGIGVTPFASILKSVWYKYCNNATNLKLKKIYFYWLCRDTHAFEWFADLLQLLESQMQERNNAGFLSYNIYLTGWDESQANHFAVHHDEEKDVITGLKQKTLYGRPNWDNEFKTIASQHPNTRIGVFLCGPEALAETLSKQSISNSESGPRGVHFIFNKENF

CCOC(=O)[C@@H]1CCCCN1C(=O)C(=O)OC
z-score [1]: -0.446 (inactive) | composite z-score [2]: -0.0515 | z-score [3]: -1.11 (inactive) | z-score [4]: -0.164 (inactive) | z-score [5]: -0.306 (inactive) | z-score [6]: -0.262 (inactive) | z-score [7]: -0.523 | z-score [8]: 0.296 (inactive) | z-score [9]: -0.28 (inactive) | z-score [10]: 0.153

COc1ccc(C#Cc2ccc3c(c2)[C@]2(C(=O)N3)[C@H](c3ccc(OCCO)cc3)N3[C@H](c4ccccc4)[C@H](c4ccccc4)OC(=O)[C@H]3[C@@H]2C(=O)NC[C@H](O)c2ccccc2)cc1
z-score [1]: 1.01 (inactive) | composite z-score [2]: 0.145 | z-score [3]: 1.97 (inactive) | z-score [4]: 1.76 (inactive) | z-score [5]: -0.403 (inactive) | z-score [6]: 1.08 (inactive) | z-score [7]: 0.0701 | z-score [8]: 0.893 (inactive) | z-score [9]: 0.194 (inactive) | z-score [10]: -0.0443

C=CCNC(=O)[C@H]1[C@@H]2C(=O)O[C@@H](c3ccccc3)[C@@H](c3ccccc3)N2[C@@H](c2ccccc2OCCO)[C@]12C(=O)N(C(=O)OCCOC)c1ccc(C#CC3(O)CCCCCC3)cc12
z-score [1]: 1.49 (inactive) | composite z-score [2]: 0.25 | z-score [3]: 1.58 (inactive) | z-score [4]: 0.166 (inactive) | z-score [5]: -0.236 (inactive) | z-score [6]: -1.57 (inactive) | z-score [7]: 2.01 | z-score [8]: 1.52 (inactive) | z-score [9]: 1.07 (inactive) | z-score [10]: 0.729

O=C(C1N=C(c2ccc(OCCCO)cc2)N(c2ccccc2)O1)N1CCCCC1 (stereo not given)
z-score [1]: 0.666 (inactive) | composite z-score [2]: 0.0338 | z-score [3]: 13.2 (active) | z-score [4]: 1.66 (inactive) | z-score [5]: 0.374 (inactive) | z-score [6]: 0.423 (inactive) | z-score [7]: -0.0704 | z-score [8]: 1.12 (inactive) | z-score [9]: 0.209 (inactive) | z-score [10]: -0.404

CC(=O)NCCCC[C@@H]1NC(=O)[C@@H]2C[C@H](C(=O)NCCCCCN)[C@H](c3ccc(O)cc3)N2C1=O
z-score [1]: 2.04 (inactive) | composite z-score [2]: 0.482 | z-score [3]: 1.46 (inactive) | z-score [4]: 0.374 (inactive) | z-score [5]: 0.45 (inactive) | z-score [6]: 0.301 (inactive) | z-score [7]: 0.856 | z-score [8]: 1.93 (inactive) | z-score [9]: 0.0542 (inactive) | z-score [10]: 2.86

CCOC(=O)C[C@H]1[C@H](OC(=O)c2ccc(C(=O)c3ccccc3)cc2)[C@@H](NC(=O)CC(C)C)c2cc(OCCCO)ccc2N1C(=O)c1ccccc1
z-score [1]: -0.804 (inactive) | composite z-score [2]: -0.191 | z-score [3]: 1.06 (inactive) | z-score [4]: 0.966 (inactive) | z-score [5]: -0.416 (inactive) | z-score [6]: 0.26 (inactive) | z-score [7]: -0.163 | z-score [8]: 1.49 (inactive) | z-score [9]: 0.861 (inactive) | z-score [10]: 1.24

C#Cc1cc2ccccc2oc1=O
z-score [1]: -1.44 (inactive) | composite z-score [2]: 0.228 | z-score [3]: 3.02 (inactive) | z-score [4]: 0.858 (inactive) | z-score [5]: 0.898 (inactive) | z-score [6]: 0.656 (inactive) | z-score [7]: -0.668 | z-score [8]: 0.0724 (inactive) | z-score [9]: -1.35 (inactive) | z-score [10]: -0.807

CCCC#C[Si](O[C@H](CC)c1cn([C@H](C)c2ccccc2)nn1)(C(C)C)C(C)C
z-score [1]: 2.53 (inactive) | composite z-score [2]: 0.28 | z-score [3]: 1.01 (inactive) | z-score [4]: 1.05 (inactive) | z-score [5]: -0.302 (inactive) | z-score [6]: 0.357 (inactive) | z-score [7]: 0.364 | z-score [8]: 0.177 (inactive) | z-score [9]: 0.00728 (inactive) | z-score [10]: 0.7

CC(C)N1C(=O)C[C@@](C(=O)NC2CC2)(c2ccc([N+](=O)[O-])cc2)[C@H]1c1ccc(CO)cc1
z-score [1]: 1.3 (inactive) | composite z-score [2]: -0.231 | z-score [3]: 2.45 (inactive) | z-score [4]: -0.224 (inactive) | z-score [5]: 2.85 (inactive) | z-score [6]: -0.9 (inactive) | z-score [7]: 2.28 | z-score [8]: -0.281 (inactive) | z-score [9]: -1.89 (inactive) | z-score [10]: -1.78

Cc1ccc(S[C@]2(C(=O)NCc3ccccc3)CC(=O)N(C3CCCCC3)[C@@H]2c2ccc(CO)cc2I)cc1
z-score [1]: -0.148 (inactive) | composite z-score [2]: -0.142 | z-score [3]: 5.8 (inactive) | z-score [4]: 1.34 (inactive) | z-score [5]: 1.04 (inactive) | z-score [6]: 0.841 (inactive) | z-score [7]: 0.0194 | z-score [8]: -0.031 (inactive) | z-score [9]: 0.193 (inactive) | z-score [10]: 1.79

COC(=O)[C@@]1(Cc2ccc(OC)cc2)[C@H]2c3cc(C(=O)N(C)C)n(Cc4ccc(OC(F)(F)F)cc4)c3C[C@H]2CN1C(=O)c1ccccc1
z-score [1]: -1.81 (inactive) | composite z-score [2]: 0.407 | z-score [3]: 0.404 (inactive) | z-score [4]: 0.542 (inactive) | z-score [5]: 0.219 (inactive) | z-score [6]: 0.569 (inactive) | z-score [7]: -1.19 | z-score [8]: 0.262 (inactive) | z-score [9]: -0.787 (inactive) | z-score [10]: -0.499

COc1cc2c(cc1O)C(C1CC1)N(Cc1cccc(OC(F)(F)F)c1)CC2 (stereo not given)
z-score [1]: -0.933 (inactive) | composite z-score [2]: -0.105 | z-score [3]: 2.92 (inactive) | z-score [4]: 0.325 (inactive) | z-score [5]: -0.222 (inactive) | z-score [6]: 0.032 (inactive) | z-score [7]: -0.759 | z-score [8]: -5.01 (inactive) | z-score [9]: -2.98 (inactive) | z-score [10]: -4.25

COc1ccc([Si](C)(C)[C@@H]2[C@@H](CC(=O)N(CCO)Cc3ccccc3)O[C@]3(C(=O)N(Cc4cccc(N5CCCCC5=O)c4)c4ccccc43)[C@H]2C)cc1
z-score [1]: 0.152 (inactive) | composite z-score [2]: 0.527 | z-score [3]: 4.33 (inactive) | z-score [4]: 1.85 (inactive) | z-score [5]: 0.422 (inactive) | z-score [6]: 1.14 (inactive) | z-score [7]: 1.19 | z-score [8]: 0.609 (inactive) | z-score [9]: 1.28 (inactive) | z-score [10]: 3.58
